# This is a sample that favours compounds with a hit; in the whole collection about 10% have one here.
# Lamin A splicing: modulators of lamin A splicing; HeLa LMNA splicing GFP/RFP minigene ratio, 48 h; Potency, µM (doses to about 46.1 µM), for inactives: at the highest dose ratio change, negative = inhibition, most hits filed as inhibitors; 200,000 compounds, 0.01% hits; AID 1487; active means well fitted inhibition curve with a large enough effect in the signal ratio, with a control signal flat, not every such curve was filed as active; inconclusive means small, poorly fitted or top-dose-only effect, or effect the other way, or a change in a side signal; the % refers to the signal ratio; further: potency means the concentration at half of the fitted maximal effect
#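 Read-out is the ratio of GFP to DsRed2 object intensity, acquired by 488 nm laser-scanning cytometry on HeLa lamin A-EGFP minigene reporter cells. Compound incubation 48 hrs at 37 °C in Opti-MEM with 2% FBS; DMSO 0.5% final.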
# HPGD inh: blocks human HPGD enzyme activity | 150,000 compounds, 4.3% hits | purified HPGD, NADH fluorescence kinetic, PGE2 substrate | Potency, µM, inactives show at the top dose activity change, negative = inhibition, actives largely listed as inhibitors; further: potency means the concentration at half of the fitted maximal effect
#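 NADH formation kinetics: reaction with 30 uM PGE2 and 1 mM NAD+ (final), 20 nM enzyme, Tris-HCl pH 8 with Tween 20, after 15 min compound preincubation at room temperature. Fluorescence change, last versus first of five reads.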
# KinaseGlo FLuc: Kinase-Glo luciferase inhibition (counter-screen); Q27757; Kinase-Glo luciferase, ATP luminescence, 8 min; Potency, µM (doses to about 38.3 µM), inactives show at the top dose activity change, negative = inhibition, most hits filed as inhibitors; 200,000 compounds, 0.28% hits; AID 1379; active means well fitted inhibition curve with a large enough effect; inconclusive means small, poorly fitted or top-dose-only effect; further: potency means the concentration at half of the fitted maximal effect; nearly all actives have a fitted effect of over 60% in size
#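 Recombinant Kinase-Glo luciferase, 10 uM ATP (linear range), luciferin; imidazole pH 7.2 / KCl / MgCl2 / Tween / BSA buffer; 8 min RT; luminescence.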
# ALDH1A1 inh: inhibitors of human aldehyde dehydrogenase 1A1. P00352. Purified ALDH1A1, NADH fluorescence, propionaldehyde substrate. Potency, µM (series often up to 75.3 µM), for inactives: at the top dose activity, negative = inhibition, most hits filed as inhibitors. 220,000 compounds, 7.3% hits;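 further: potency means the concentration at half of the fitted maximal effect; plate controls were no enzyme wells and a reference inhibitor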
# Target sequence (P00352 whole entry, looked up): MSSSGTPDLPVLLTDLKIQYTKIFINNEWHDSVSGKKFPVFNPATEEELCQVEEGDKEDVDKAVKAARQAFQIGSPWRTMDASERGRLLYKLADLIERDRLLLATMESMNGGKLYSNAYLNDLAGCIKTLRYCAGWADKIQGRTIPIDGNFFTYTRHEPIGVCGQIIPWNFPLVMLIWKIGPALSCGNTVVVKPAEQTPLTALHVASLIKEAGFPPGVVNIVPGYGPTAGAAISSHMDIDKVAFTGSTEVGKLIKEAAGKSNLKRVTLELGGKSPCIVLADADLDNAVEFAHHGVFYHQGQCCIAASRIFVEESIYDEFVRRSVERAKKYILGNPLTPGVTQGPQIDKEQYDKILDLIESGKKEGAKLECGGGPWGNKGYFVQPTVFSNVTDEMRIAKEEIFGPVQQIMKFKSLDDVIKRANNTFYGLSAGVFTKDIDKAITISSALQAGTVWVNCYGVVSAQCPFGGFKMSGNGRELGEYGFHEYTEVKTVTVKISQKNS
# PNC inhibitor: blocks assembly of the perinucleolar compartment; PC3M PTB-GFP, PNC prevalence imaging, 16 h; hits give low values; activity change (PNC), negative = inhibition, % at 10 µM; 140,000 compounds, 3.1% hits; AID 2417;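 active means readout at or below -70, meaning at least 70% loss of cells showing the perinucleolar compartment, a nuclear body marking cancer cells; inconclusive means readout between -30 and a set limit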;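 further: plate controls were DMSO wells for no effect and camptothecin positive control wells for full effect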
#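 Compounds are pinned in duplicate onto adhered PC3M cells stably expressing GFP-tagged PTB and incubated 16 h at 37 C. Cells are then fixed, nuclei stained with Hoechst, and PNC-positive cells counted.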
# * marks the source's active call; other numbers are inactive results; u = inconclusive; x = not tested or not shown; [ ] = another dose, or the depositor's remark. Unless noted, the call rests on the fitted dose curve; in most records, active means well fitted inhibition curve with a large enough effect (not every such curve was filed as active); inconclusive means small, poorly fitted or top-dose-only effect, or another doubt; inactive means no such curve, though single readings can be large or run the other way. Unless noted, on the % scale 0 is the no-effect control and ±100 the full control effect.
SMILES,Lamin A splicing,HPGD inh,KinaseGlo FLuc,ALDH1A1 inh,PNC inhibitor
Cc1ccc(C(=O)NCC(=O)Nc2ccccc2C(F)(F)F)cc1,-15%,-11%,-1%,20%,39
Cc1ccc(S(=O)(=O)NCC(=O)N(CC(=O)NCC2CCCO2)Cc2ccco2)cc1 (centres undefined),-1%[46 µM],x,0%,18µM*,x
COC(=O)CNc1nc(C2CC2)nc2c1nnn2Cc1ccccc1Cl,-8%,1%,1%,1.6µM*,-23
Cc1cc(O)c(C(C)C)cc1Cl,u,-4%,4%[39.9 µM],1%,x
CCOCC(=O)N1CCN(c2cccc(Cl)c2)CC1,x,x,-4%,3.2µM*,x
COc1cc(NC(=O)Cn2nnc(-c3ccc(C(F)(F)F)cc3)n2)c(C(=O)O)cc1OC,-17%[46 µM],x,x,x,x
CC1C/C(=C/c2cccs2)C(=O)/C(=C/c2cccs2)C1 (centres undefined),u,-12%,1%,-7%,-113*
COc1ccc(/C=C/C(=O)c2ccccc2)cc1COc1ccc(F)cc1,13%,-15%,-2%,1%,36
CCOC(=O)c1noc(C)c1C(=O)Nc1nc(C)cc(C)n1,x,x,1%,20µM*,x
O=C(Cc1ccc(Cl)c(Cl)c1)OCCN1CCCC1,-24%,-19%,0%,u,x
O=C(CCCSc1nc(-c2ccco2)cc(C(F)(F)F)n1)Nc1ccc2c(c1)OCO2,u,20µM*,1%,16µM*,13
COc1ccccc1NC(=O)CN(Cc1ccco1)C(=O)c1ccc(Cl)nc1,5%[46 µM],x,-1%,16µM*,x
CC(C)c1ccc(S(=O)(=O)N2CCN(C(C)C(=O)Nc3ccccc3-c3ccccc3)CC2)cc1 (centres undefined),3%,-7%,-4%,2.8µM*,23
O=[N+]([O-])c1ccccc1/C=C/C=N/n1c(-c2ccccc2)n[nH]c1=S,u,7.1µM*,4%,u,-27
COc1ccc2cc1Oc1ccc(cc1)C[C@@H]1c3c(cc(OC)c4c3Oc3cc5c(cc3O4)CCN[C@H]5C2)CCN1C,x,-1%,-1%[7.66 µM],3%[13.5 µM],x
OC(COC(c1ccccc1)c1ccccc1)CN1CCOCC1 (centres undefined),5%[9.22 µM],x,-1%,6%,x
COc1ccc(Br)cc1CNC(=O)C1CCN(S(=O)(=O)N2CCCCC2)CC1,7%[0.0737 µM],-7%,1%,13µM*,78
CN1CC2(C)OC(=O)C(Cl)=C2CC1c1ccccc1 (centres undefined),-9%,-2%,-4%,13µM*,38
O=C(O)c1ccc(-n2c(-c3cc(-c4ccco4)[nH]n3)n[nH]c2=S)cc1,6%[0.0737 µM],u,3%,u,-16
O=C(NCCN1CCOCC1)c1ccc(-n2c(=O)c(=O)[nH]c3ccccc32)cc1,x,-15%,-1%,4%,x
CC1(C)Cc2nc3oc4c(=S)nc[nH]c4c3cc2CO1,-12%,28µM*,-7%,3.2µM*,-10
CC1(C)CC(=O)C(N=Nc2ccc(OC(F)F)cc2)=C(O)C1,-14%[46 µM],x,-1%,1.4µM*,x
Cc1cc(S(=O)(=O)NC2CCCCC2)ccc1-n1cnnn1,-4%[46 µM],x,5%,-8%,x
CCOC(=O)c1[nH]cnc1C(=O)NCc1ccccc1,x,x,x,-6%,x
O=C(NC1CC(=O)N(c2cccc(F)c2)C1)C1CCCC1 (centres undefined),3%[46 µM],x,x,x,x
SMILES,Lamin A splicing,HPGD inh,KinaseGlo FLuc,ALDH1A1 inh,PNC inhibitor
CCOC(=O)C1(CCOc2ccccc2)CCN(Cc2ccc3nonc3c2)CC1,x,x,8%,28µM*,x
CC(C)Cc1csc(NC(=O)c2ccc(Cl)cc2)c1C(=O)O,u,18µM*,1%,25%,-9
Cc1c(-c2ccc(O)cc2)nn(-c2ccc(O)cc2)c1-c1ccc(OCCN2CCCCC2)cc1,x,-20%,0%,u,x
CC1CN(Cc2nnc(-c3ccccc3)o2)CC(C)O1 (centres undefined),x,x,3%,4%,x
Cc1cc(NCCN(C)C)n2nc(-c3cccs3)cc2n1,-9%,u,-8%,u,-89*
Cc1ccc(NC(=O)CC2SC3=NCCN3C2=O)cc1 (centres undefined),-2%,-13%,-2%,3.5µM*,7
COc1cc2cc(CN(CCc3ccccc3C)C(=S)NCCCN(C)C)c(=O)[nH]c2cc1OC,-2%,u,2%,u,3
